Assay results from ChEMBL document CHEMBL2218924, “A broad activity screen in support of a chemogenomic map for kinase signalling research and drug discovery” (Biochem J, 2013).

The compounds below were run against Tyrosine-protein kinase HCK (Homo sapiens) (UniProt P08631). Settings: at 10 µM.
Chain of Tyrosine-protein kinase HCK (Homo sapiens) (P08631 2-526 limits assumed): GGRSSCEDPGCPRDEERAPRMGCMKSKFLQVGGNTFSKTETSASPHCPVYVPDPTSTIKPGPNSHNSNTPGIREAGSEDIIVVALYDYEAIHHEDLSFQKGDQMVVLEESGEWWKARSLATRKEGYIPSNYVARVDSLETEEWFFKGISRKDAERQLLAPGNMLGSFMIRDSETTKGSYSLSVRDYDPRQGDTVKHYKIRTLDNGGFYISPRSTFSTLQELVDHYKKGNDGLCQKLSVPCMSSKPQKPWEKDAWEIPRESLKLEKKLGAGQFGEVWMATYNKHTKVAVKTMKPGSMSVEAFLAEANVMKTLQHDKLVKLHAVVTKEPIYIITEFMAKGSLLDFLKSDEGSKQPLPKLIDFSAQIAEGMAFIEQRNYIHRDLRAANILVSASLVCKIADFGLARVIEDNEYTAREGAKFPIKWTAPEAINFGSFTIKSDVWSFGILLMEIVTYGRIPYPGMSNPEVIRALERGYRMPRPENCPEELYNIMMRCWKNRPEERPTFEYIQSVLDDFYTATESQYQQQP
For `COc1ccc2c(c1)c(C1=C(c3c[nH]c4ccccc34)C(=O)NC1=O)cn2CCCN(C)C`, the residual activity was 53%.
Work on `COc1cc2nccc(Oc3ccc(NC(=S)NC(=O)c4ccccc4C)cc3)c2cc1OC` yielded a residual activity of 1%.
In the case of `CC(C)(C)n1nc(Cc2cccc3ccccc23)c2c(N)ncnc21`, the residual activity is reported as 3%.
In the case of `O=C(NC(NC(=S)Nc1ccc(F)c([N+](=O)[O-])c1)C(Cl)(Cl)Cl)C(c1ccccc1)c1ccccc1` (configuration not stated), the residual activity is reported as 38%.
`Nc1ncnc2c1cnn2-c1ccccc1` was tested, and the residual activity was 68%.
`O=C1NC(=O)C(c2c[nH]c3ccccc23)=C1c1c[nH]c2ccccc12` showed a residual activity of 38%.
`O=C1NC(=O)c2c1c1c3ccccc3[nH]c1n1cncc21` gave a residual activity of 39%.
`CCCCc1c(-c2ccc(OC)cc2)[nH]c2nccnc12` gave a residual activity of 24%.
`COc1cc2c(cc1OC)-c1n[nH]c(Nc3cccc(F)c3)c1C2` showed a residual activity of 6%.
Work on `Nc1ncnc2c1c(-c1ccc(Oc3ccccc3)cc1)cn2C1CCCC1` yielded a residual activity of 1%.
`O=C1Nc2ccccc2/C1=C\c1c(Cl)[nH]c2ccccc12` was tested, and the residual activity was 27%.
`O=c1cc(N2CCOCC2)oc2c1ccc1ccccc12` gave a residual activity of 77%.
`CCCC(=O)Oc1ccc2[nH]c(C(=O)c3cc4ccccc4[nH]3)cc2c1` was tested, and the residual activity was 36%.
Work on `O=C1NC(=O)C(c2cn(CCCn3ccnc3)c3ccccc23)=C1Nc1ccccc1` yielded a residual activity of 65%.
`CCN(CC)CCNC(=O)c1c(C)[nH]c(/C=C2\C(=O)Nc3ccc(Cl)cc32)c1C` was tested, and the residual activity was 3%.
With `O=C(c1cc2cc(O)ccc2[nH]1)c1cc2cc(O)ccc2[nH]1` the residual activity was 5%.
Work on `CN(C)S(=O)(=O)c1ccc2c(c1)/C(=C/c1cc3c([nH]1)CCCC3)C(=O)N2` yielded a residual activity of 10%.
Compound `Oc1cccc(-c2nc(N3CCOCC3)c3oc4ncccc4c3n2)c1` has a residual activity of 68%.
`O=C(CCCc1ccc(-c2ccccc2F)cc1)Nc1ccc(O)cc1` showed a residual activity of 62%.
With `NC(=O)Nc1sc(-c2ccc(F)cc2)cc1C(N)=O` the residual activity was 6%.
`Cc1cc(C)c(/C=C2\C(=O)Nc3ccccc32)[nH]1` was tested, and the residual activity was 25%.
In the case of `O=C(c1ccccc1)c1ccc(N2CCOCC2)cc1O`, the residual activity is reported as 75%.
`O=C(O)/C=C/c1cc(Br)c(Br)c(Br)c1Br` gave a residual activity of 48%.
Compound `O=C(Nc1nc2ccccc2n1CCN1CCOCC1)c1cccc([N+](=O)[O-])c1` has a residual activity of 77%.
For `CCCCc1c(-c2ccc(O)cc2)[nH]c2nccnc12`, the residual activity was 23%.
Work on `O=c1cc(N2CCNCC2)oc2c(-c3ccccc3)cccc12` yielded a residual activity of 66%.
`O=C1Nc2ccc(Cl)cc2/C1=C/c1cc(Cl)c(O)c(Cl)c1` was tested, and the residual activity was 15%.
`CC(C)[C@H](CO)Nc1nc(Nc2cc(N)cc(Cl)c2)c2ncn(C(C)C)c2n1` gave a residual activity of 5%.
Compound `O=C1C(Cl)=C(N2C(=O)CCC2=O)C(=O)c2ccccc21` has a residual activity of 63%.
Compound `Cn1c2ccccc2c2c3c(c4c5ccccc5n(CCC#N)c4c21)CNC3=O` has a residual activity of 9%.
`CC(C)c1nn(-c2c(Cl)cccc2Cl)c2nc(Cc3ccc(OCCO)cc3)[nH]c(=O)c12` was tested, and the residual activity was 56%.
`Nc1nc(Nc2ccc(S(N)(=O)=O)cc2)nn1C(=O)c1c(F)cccc1F` gave a residual activity of 25%.
